Results on 40 targets are retold here after the supplement of paper PMC11732987, “Enantioselective OTUD7B fragment discovery through chemoproteomics screening and high-throughput optimisation” (Communications Chemistry, 2025).

Values without a mark were called inactive.

UniProt Q93009, sequence (Q93009 whole entry, looked up): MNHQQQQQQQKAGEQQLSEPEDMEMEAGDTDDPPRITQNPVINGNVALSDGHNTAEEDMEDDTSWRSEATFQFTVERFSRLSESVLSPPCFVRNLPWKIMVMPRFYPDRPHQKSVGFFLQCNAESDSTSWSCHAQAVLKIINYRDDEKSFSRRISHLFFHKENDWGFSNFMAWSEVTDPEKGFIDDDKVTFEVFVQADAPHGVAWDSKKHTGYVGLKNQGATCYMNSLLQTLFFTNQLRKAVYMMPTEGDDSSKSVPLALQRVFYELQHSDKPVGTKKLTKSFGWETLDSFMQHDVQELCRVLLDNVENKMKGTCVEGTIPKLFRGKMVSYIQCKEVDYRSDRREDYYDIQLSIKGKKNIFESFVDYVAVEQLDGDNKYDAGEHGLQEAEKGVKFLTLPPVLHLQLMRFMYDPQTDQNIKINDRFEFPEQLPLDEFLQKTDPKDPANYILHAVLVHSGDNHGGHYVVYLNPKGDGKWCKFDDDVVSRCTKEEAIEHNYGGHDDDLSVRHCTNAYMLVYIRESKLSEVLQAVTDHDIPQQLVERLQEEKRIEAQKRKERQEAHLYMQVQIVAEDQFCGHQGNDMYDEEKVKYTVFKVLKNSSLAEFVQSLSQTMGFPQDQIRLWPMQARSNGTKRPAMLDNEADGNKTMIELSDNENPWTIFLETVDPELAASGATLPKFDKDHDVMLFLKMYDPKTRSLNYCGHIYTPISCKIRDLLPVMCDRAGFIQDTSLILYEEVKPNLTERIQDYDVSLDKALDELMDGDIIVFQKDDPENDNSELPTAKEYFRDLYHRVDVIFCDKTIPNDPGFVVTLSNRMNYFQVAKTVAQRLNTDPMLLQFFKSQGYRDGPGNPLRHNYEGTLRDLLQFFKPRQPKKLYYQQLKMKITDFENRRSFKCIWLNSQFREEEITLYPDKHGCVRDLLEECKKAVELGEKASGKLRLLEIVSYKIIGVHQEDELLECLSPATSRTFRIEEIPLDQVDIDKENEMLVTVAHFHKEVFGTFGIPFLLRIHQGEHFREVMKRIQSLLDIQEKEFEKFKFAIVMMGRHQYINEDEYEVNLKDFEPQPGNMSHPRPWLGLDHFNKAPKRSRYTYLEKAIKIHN
UniProt Q9Y5T5, sequence (Q9Y5T5 whole entry, looked up): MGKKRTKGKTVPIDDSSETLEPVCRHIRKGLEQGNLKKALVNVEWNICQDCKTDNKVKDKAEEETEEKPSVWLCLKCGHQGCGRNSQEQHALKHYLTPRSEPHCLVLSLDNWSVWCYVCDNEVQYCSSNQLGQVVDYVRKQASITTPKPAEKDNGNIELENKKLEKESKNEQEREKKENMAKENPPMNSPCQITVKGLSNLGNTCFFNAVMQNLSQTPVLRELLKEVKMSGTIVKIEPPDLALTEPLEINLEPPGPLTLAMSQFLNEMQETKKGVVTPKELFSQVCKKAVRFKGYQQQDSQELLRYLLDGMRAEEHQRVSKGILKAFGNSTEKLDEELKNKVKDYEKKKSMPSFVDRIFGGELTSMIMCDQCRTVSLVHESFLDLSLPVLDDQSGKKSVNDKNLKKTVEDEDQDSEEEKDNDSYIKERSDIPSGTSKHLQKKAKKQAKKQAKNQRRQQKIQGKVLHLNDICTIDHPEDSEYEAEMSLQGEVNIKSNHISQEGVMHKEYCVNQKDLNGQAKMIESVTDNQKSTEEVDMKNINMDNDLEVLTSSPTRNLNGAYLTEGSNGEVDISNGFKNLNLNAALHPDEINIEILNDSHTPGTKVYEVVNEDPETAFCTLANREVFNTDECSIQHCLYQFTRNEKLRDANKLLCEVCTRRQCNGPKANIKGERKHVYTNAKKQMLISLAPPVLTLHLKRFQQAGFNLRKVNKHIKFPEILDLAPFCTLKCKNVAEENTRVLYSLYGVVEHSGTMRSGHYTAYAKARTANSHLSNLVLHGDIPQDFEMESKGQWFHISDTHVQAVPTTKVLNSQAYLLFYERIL
UniProt Q9UPU5, sequence (Q9UPU5 whole entry): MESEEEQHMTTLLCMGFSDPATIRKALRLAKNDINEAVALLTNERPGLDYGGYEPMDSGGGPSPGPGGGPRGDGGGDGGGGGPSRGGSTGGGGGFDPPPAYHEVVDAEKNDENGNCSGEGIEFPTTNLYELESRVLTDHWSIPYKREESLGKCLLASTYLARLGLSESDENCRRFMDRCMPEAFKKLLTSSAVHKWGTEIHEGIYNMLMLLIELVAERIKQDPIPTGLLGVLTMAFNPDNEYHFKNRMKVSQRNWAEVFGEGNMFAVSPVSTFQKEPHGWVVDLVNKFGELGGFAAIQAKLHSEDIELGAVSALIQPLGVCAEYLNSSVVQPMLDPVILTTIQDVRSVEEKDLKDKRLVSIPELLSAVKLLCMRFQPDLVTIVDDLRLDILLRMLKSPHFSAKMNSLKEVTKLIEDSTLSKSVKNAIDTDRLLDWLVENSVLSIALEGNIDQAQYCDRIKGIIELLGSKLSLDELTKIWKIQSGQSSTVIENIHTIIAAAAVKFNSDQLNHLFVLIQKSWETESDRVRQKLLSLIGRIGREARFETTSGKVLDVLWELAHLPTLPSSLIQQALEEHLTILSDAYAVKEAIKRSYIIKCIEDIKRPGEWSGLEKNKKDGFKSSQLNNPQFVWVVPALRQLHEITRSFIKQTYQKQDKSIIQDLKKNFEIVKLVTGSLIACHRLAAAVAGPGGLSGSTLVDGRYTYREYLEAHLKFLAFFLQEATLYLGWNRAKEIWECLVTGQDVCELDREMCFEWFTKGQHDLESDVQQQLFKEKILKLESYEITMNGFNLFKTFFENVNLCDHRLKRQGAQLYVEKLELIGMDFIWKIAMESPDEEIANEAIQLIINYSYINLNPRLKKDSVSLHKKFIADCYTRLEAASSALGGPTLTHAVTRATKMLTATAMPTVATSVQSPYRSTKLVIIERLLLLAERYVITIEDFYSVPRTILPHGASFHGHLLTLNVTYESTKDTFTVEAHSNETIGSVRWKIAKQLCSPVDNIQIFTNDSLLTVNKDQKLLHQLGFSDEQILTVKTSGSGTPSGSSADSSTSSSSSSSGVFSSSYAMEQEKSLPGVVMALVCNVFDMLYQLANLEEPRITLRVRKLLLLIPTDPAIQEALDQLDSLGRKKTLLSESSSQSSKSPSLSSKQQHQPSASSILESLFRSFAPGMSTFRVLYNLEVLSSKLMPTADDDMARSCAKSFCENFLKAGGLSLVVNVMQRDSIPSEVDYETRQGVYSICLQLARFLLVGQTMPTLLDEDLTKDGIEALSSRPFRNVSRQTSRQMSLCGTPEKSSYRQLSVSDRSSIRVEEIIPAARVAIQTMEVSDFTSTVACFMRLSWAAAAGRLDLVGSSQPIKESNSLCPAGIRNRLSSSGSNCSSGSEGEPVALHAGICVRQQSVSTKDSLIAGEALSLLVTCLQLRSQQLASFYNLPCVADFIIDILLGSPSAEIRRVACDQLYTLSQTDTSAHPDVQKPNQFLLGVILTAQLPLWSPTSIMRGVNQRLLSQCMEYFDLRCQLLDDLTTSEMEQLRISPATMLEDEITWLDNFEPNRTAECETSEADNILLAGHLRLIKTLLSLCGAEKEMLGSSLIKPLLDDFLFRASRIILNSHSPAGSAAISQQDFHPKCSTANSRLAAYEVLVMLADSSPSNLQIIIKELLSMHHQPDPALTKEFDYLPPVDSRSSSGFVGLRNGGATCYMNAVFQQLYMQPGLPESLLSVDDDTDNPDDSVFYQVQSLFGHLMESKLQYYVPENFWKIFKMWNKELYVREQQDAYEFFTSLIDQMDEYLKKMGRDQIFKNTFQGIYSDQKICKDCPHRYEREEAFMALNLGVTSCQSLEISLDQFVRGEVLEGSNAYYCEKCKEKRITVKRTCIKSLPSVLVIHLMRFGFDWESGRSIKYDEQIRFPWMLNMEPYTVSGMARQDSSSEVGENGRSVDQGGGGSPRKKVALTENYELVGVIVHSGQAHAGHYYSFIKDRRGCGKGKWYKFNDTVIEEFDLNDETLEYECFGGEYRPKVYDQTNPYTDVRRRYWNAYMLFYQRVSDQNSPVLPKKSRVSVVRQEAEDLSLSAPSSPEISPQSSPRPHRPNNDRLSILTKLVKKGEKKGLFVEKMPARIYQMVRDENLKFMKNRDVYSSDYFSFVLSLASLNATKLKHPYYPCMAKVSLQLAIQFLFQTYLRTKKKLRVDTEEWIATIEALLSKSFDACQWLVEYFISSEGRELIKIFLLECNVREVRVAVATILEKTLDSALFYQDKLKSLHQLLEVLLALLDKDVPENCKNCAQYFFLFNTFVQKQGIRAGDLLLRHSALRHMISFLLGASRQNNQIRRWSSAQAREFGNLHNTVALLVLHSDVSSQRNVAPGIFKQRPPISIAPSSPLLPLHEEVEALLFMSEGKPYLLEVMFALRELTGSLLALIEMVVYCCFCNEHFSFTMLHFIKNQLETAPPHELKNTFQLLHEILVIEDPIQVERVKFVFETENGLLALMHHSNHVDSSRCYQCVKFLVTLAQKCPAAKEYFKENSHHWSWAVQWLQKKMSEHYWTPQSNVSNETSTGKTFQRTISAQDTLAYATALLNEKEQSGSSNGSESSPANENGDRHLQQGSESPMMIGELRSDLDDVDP
UniProt Q92905, sequence (Q92905 whole entry, looked up): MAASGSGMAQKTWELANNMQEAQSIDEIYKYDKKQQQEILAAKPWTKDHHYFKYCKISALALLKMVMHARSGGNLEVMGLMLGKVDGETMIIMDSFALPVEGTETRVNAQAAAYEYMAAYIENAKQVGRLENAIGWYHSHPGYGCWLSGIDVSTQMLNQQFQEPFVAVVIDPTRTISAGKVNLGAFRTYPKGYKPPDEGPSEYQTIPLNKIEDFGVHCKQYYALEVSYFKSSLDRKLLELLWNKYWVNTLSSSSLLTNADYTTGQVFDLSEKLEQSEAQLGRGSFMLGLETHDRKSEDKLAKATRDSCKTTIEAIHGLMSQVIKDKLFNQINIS
UniProt P09936, sequence (P09936 whole entry, looked up): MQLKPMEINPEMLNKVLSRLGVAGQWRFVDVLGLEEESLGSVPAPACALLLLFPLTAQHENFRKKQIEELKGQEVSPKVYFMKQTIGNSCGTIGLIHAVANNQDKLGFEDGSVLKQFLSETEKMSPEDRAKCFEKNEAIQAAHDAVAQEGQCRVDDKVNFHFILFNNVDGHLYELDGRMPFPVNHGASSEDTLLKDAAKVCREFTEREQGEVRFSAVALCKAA

Compound in this test: ClCC(=O)N1CCCC1=O
Put plainly: log2 ratio of Biotin-Ahx-Ub-VS probe labelling (fragment/DMSO); higher = less target engagement (more negative = stronger competition), active = hit call of the paper (q ≤ 0.05, log2 ratio ≤ -1). The following applies: compound concentration: 200 uM; treatment time: 3 h. The method, then:
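Competitive ABPP in HEK293T cell lysate. Lysates were treated with each chloroacetamide fragment at 200 µM for 3 h, then with Biotin-Ahx-Ub-VS (0.5 µM, 1 h), NeutrAvidin-enriched and analysed by diaPASEF LC-MS/MS. Protein LFQ was median-normalised; average log2 ratio is fragment/DMSO from an unpaired t-test (n=3 treated, n=44 DMSO). Hits: q ≤ 0.05, log2 ratio ≤ -1, unique peptides ≥ 2.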
On to USP19 (UniProt O94966), for which the “log2 ratio of Biotin-Ahx-Ub-VS probe labelling” value (from here on “log2 ratio”) was -0.376.
For USP48 (UniProt Q86UV5) the value was -0.22; for OTUD5 (UniProt Q96G74), -0.377; for USP16 (UniProt Q9Y5T5), -0.298.
With USP22 (UniProt Q9UPT9), the “log2 ratio” value was -0.616.
On to UniProt Q9P2H5, for which the “log2 ratio” value was -0.151.
As for OTUD6B (UniProt Q8N6M0), the “log2 ratio” value is -0.48.
On to USP15 (UniProt Q9Y4E8), for which the “log2 ratio” value is -0.378.
In the case of USP10 (UniProt Q14694) it was -0.0833; in that of UniProt P51784, -0.126; in that of UniProt Q5T2D3, -0.924.
In the case of EIF3H (UniProt O15372) it was 0.0752.
In the case of UCHL1 (UniProt P09936) it was -0.746; in that of BAP1 (UniProt Q92560), -0.142; in that of PSMD7 (UniProt P51665), -0.274.
For the target USP28 (UniProt Q96RU2), the “log2 ratio” value is -0.413.
For UniProt Q9UGI0 the value was -0.149.
For USP5 (UniProt P45974) the value was -0.246.
For OTUD7B (UniProt Q6GQQ9) the value was -0.251.
In the case of FAM105A (UniProt Q9NUU6), the “log2 ratio” value was -0.739.
For PRPF8 (UniProt Q6P2Q9) the value was 0.106; for ATXN3 (UniProt P54252), -0.301; for UniProt O00507, -0.733.
Consider USP7 (UniProt Q93009), for which the “log2 ratio” value was -0.135.
For YOD1 (UniProt Q5VVQ6) the value was -0.311.
In the case of USP36 (UniProt Q9P275), the “log2 ratio” value is -0.0906.
On to USP14 (UniProt P54578), for which the “log2 ratio” value is -0.184.
With USP25 (UniProt Q9UHP3), the “log2 ratio” value was -0.183.
In the case of EIF3F (UniProt O00303) it was -0.166.
As to USP34 (UniProt Q70CQ2), the “log2 ratio” value was -0.582.
For USP47 (UniProt Q96K76) the value was -0.175; for UniProt O00487, 0.00332; for COPS5 (UniProt Q92905), 0.159.
Take USP24 (UniProt Q9UPU5): the “log2 ratio” value was -0.396.
Regarding USP46 (UniProt P62068), the “log2 ratio” value was -0.141.
For ALG13 (UniProt Q9NP73) the value was 0.188; for USP54 (UniProt Q70EL1), -0.396.
For USP42 (UniProt Q9H9J4), the “log2 ratio” value is -0.218.
UCHL5 (UniProt Q9Y5K5): the “log2 ratio” value was -0.166.
As for OTUD4 (UniProt Q01804), the “log2 ratio” value was -0.294.
